We go through six compounds from PubChem BioAssay (EPA / NIEHS).

Values joined by “and” are separate entries in the source; they are usually repeats but may differ in a detail not shown here. Equal values may be shown once. Records with an inconclusive call do not appear. Some structures have more than one record in an assay (separate samples or runs), and their calls can disagree. Active and inactive are the calls of the source. The calls were made as follows, unless noted: active = hit-call score of the fitted dose curve at least 0.9, where 1 is the maximum; inconclusive = response in the unintended direction; inactive = score below 0.9.

Read-out in assay [1]: solute carrier (SLCO1B1), SLCO1B1 (gene 10599)
Briefly: LTEA_HepaRG_SLCO1B1: Life Technologies and Expression Analysis (LTEA) Assay for solute carrier (SLCO1B1) using HepaRG (AID 2283530; active = hit-call score of the fitted dose curve at least 0.9, where 1 is the maximum; inactive = score below 0.9). Particulars: mRNA level, 48 h; actives raise or lower the signal. The essentials:
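Differentiated human HepaRG cells were exposed for 48 h in serum-free induction medium to eight half-log concentrations, top 100 uM, in 0.5% DMSO. SLCO1B1 mRNA was measured by qRT-PCR, normalized to ACTB, GAPDH and POLR2A, and fitted bidirectionally against DMSO.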

Read-out in assay [2]: sulfotransferase 2A1 (SULT2A1), SULT2A1 (gene 6822)
Briefly: LTEA_HepaRG_SULT2A1: Life Technologies and Expression Analysis (LTEA) Assay for sulfotransferase 2A1 (SULT2A1) using HepaRG (AID 2283531; active = hit-call score of the fitted dose curve at least 0.9, where 1 is the maximum; inactive = score below 0.9). Particulars: mRNA level, 48 h; actives raise or lower the signal. In a few lines:
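HepaRG human liver cells, 48 h exposure in serum-free induction medium to 8 half-log concentrations topping at 100 µM (0.5% DMSO), duplicate wells. SULT2A1 mRNA measured by TaqMan qRT-PCR, normalized to ACTB/GAPDH/POLR2A; bidirectional fit against DMSO.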

Read-out in assay [3]: Transforming Growth Factor (TGFA), TGFA (gene 7039)
Briefly: LTEA_HepaRG_TGFA: Life Technologies and Expression Analysis (LTEA) Assay for Transforming Growth Factor (TGFA) using HepaRG (AID 2283532; active = hit-call score of the fitted dose curve at least 0.9, where 1 is the maximum; inactive = score below 0.9). Particulars: mRNA level, 48 h; actives raise or lower the signal. In a few lines: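 Differentiated human HepaRG cells, plated 48 h then switched to serum-free induction medium, were exposed in duplicate for 48 h to 8-point half-log series from 100 uM in 0.5% DMSO. TGFA mRNA measured by qRT-PCR, normalized to ACTB/GAPDH/POLR2A, bidirectional fit versus DMSO.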

Read-out in assay [4]: Transforming Growth Factor (TGFB1), TGFB1 (gene 7040)
The assay can be described thus: LTEA_HepaRG_TGFB1: Life Technologies and Expression Analysis (LTEA) Assay for Transforming Growth Factor (TGFB1) Transporter using HepaRG (AID 2283533; active = hit-call score of the fitted dose curve at least 0.9, where 1 is the maximum; inactive = score below 0.9). Particulars: mRNA level, 48 h; actives raise or lower the signal. The essentials:
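Differentiated HepaRG cells exposed 48 hr in serum-free induction medium to eight half-log concentrations up to 100 uM (0.5% DMSO), duplicate; TGFB1 mRNA by TaqMan qRT-PCR normalised to ACTB, GAPDH, POLR2A; bidirectional fit against DMSO.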

Read-out in assay [5]: Tumor necrosis factor receptor 1 (TNFRSF1A), TNFRSF1A (gene 7132)
The assay can be described thus: LTEA_HepaRG_TNFRSF1A: Life Technologies and Expression Analysis (LTEA) Assay for Tumor necrosis factor receptor 1 (TNFRSF1A) using HepaRG (AID 2283535; active = hit-call score of the fitted dose curve at least 0.9, where 1 is the maximum; inactive = score below 0.9). Particulars: mRNA level, 48 h; actives raise or lower the signal. In a few lines: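 Differentiated HepaRG cells in serum-free induction medium, exposed 48 h in duplicate to 8 half-log concentrations up to 100 uM in 0.5% DMSO. TNFRSF1A mRNA by Fluidigm TaqMan qRT-PCR, normalized to ACTB, GAPDH, POLR2A; bidirectional fit.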

Read-out in assay [6]: Thyroid Hormone Responsive (THRSP), THRSP (gene 7069)
Briefly: LTEA_HepaRG_THRSP: Life Technologies and Expression Analysis (LTEA) Assay for Thyroid Hormone Responsive (THRSP) using HepaRG (AID 2283536; active = hit-call score of the fitted dose curve at least 0.9, where 1 is the maximum; inactive = score below 0.9). Particulars: mRNA level, 48 h; actives raise or lower the signal. In a few lines:
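Differentiated human HepaRG cells were exposed in duplicate for 48 h in serum-free induction medium to eight concentrations (top 100 uM, half-log steps, 0.5% DMSO). Expression was quantified by TaqMan qRT-PCR, normalized to ACTB, GAPDH and POLR2A, with bidirectional fitting against DMSO.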

Read-out in assay [7]: UDP glucuronosyltransferase (UGT1A1), UGT1A1 (gene 54658)
Briefly: LTEA_HepaRG_UGT1A1: Life Technologies and Expression Analysis (LTEA) Assay for UDP glucuronosyltransferase (UGT1A1) using HepaRG (AID 2283538; active = hit-call score of the fitted dose curve at least 0.9, where 1 is the maximum; inactive = score below 0.9). Particulars: mRNA level, 48 h; actives raise or lower the signal. The essentials:
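Human liver HepaRG cultures receive test chemical for 48 h, up to 100 uM in 0.5% DMSO, with phenobarbital induction controls. UGT1A1 mRNA is measured by qRT-PCR and normalized to ACTB, GAPDH and POLR2A.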

Read-out in assay [8]: UDP glucuronosyltransferase (UGT1A6), UGT1A6 (gene 54578)
The assay can be described thus: LTEA_HepaRG_UGT1A6: Life Technologies and Expression Analysis (LTEA) Assay for UDP glucuronosyltransferase (UGT1A6) using HepaRG (AID 2283539; active = hit-call score of the fitted dose curve at least 0.9, where 1 is the maximum; inactive = score below 0.9). Particulars: mRNA level, 48 h; actives raise or lower the signal. The essentials:
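Differentiated HepaRG cells, ~100,000/well, were exposed for 48 h in serum-free induction medium with 0.5% DMSO to 8-point half-log series topping at 100 uM, in duplicate. mRNA measured by Fluidigm TaqMan qRT-PCR, normalized to ACTB, GAPDH and POLR2A.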

Read-out in assay [9]: X-box binding protein 1 (XBP1), XBP1 (gene 7494)
Briefly: LTEA_HepaRG_XBP1: Life Technologies and Expression Analysis (LTEA) Assay for X-box binding protein 1 (XBP1) using HepaRG (AID 2283540; active = hit-call score of the fitted dose curve at least 0.9, where 1 is the maximum; inactive = score below 0.9). Particulars: mRNA level, 48 h; actives raise or lower the signal. In a few lines: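 Differentiated human HepaRG cells in serum-free induction medium exposed 48 h in duplicate to eight half-log concentrations up to 100 uM in 0.5% DMSO. XBP1 mRNA measured by Fluidigm TaqMan qRT-PCR, normalized to ACTB, GAPDH, POLR2A; bidirectional fitting against DMSO.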

The nature of assay [10]: LTEA_HepaRG_LDH_cytotoxicity: Cytotoxicity Assessment in the Life Technologies and Expression Analysis (LTEA) Assay (AID 2283563). The essentials:
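Differentiated HepaRG cells in serum-free induction medium, exposed 48 h in duplicate to 8 half-log concentrations up to 100 uM in 0.5% DMSO. Cytotoxicity from LDH measured in spent medium, fit relative to DMSO.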

A short description of assay [11]: ATG_XTT_Cytotoxicity: Cytotoxicity Assessment in the Attagene TRANS-FACTORIAL HepG2 Assay (AID 2283584). The essentials: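 HepG2 cells transiently transfected with GAL4-UAS multiple reporter units, dosed 24 h; cytotoxicity read by XTT as loss of signal versus DMSO baseline.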
A short description of assay [12]: TOX21_p53_BLA_p2_viability: Viability Assessment in the Tox21 HCT-116 p53 Agonism Beta-lactamase Assay, Phase 2 (AID 2283591).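 Also: compound exposure lasted 16 h at 37 °C; actives lower the ATP signal meaning cytotoxicity.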 The essentials:
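HCT-116 p53-bla cells (4000/well) rested 5 h at 37C, then received compounds in DMSO (217-fold dilution) for 16 h at 37C, 5% CO2. After the CCF4 read, CellTiter-Glo was added; ATP luminescence was read after 30 min at room temperature.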

Assay [13] concerns the target Cellular tumor antigen p53 (Homo sapiens) (UniProt P04637). Briefly: TOX21_p53_BLA_p2_ratio: Tox21 HCT-116 p53 Agonism Beta-lactamase Assay, Ratio, Phase 2 (AID 2283592). In a few lines:
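HCT-116 cells with p53-responsive beta-lactamase reporter, 4000 cells/well, preincubated 5 h, then compound in DMSO (217-fold dilution) for 16 h at 37C. CCF4-AM substrate 2 h at room temperature; 460/530 nm emission ratio fitted upward versus DMSO.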

Assay [14] in a line: TOX21_p53_BLA_p3_viability: Viability Assessment in the Tox21 HCT-116 p53 Agonism Beta-lactamase Assay, Phase 3 (AID 2283593).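 Also: cells exposed to compound for 16 h before reading.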 The essentials: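 HCT-116 cells (4000/well) rested 5 h at 37C, then got DMSO compounds by pin tool (217-fold dilution) for 16 h at 37C, 5% CO2. After the bla read, CellTiter-Glo was added and luminescence read at 30 min, room temperature.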
The target of assay [15] is Cellular tumor antigen p53 (Homo sapiens) (UniProt P04637). The assay can be described thus: TOX21_p53_BLA_p3_ratio: Tox21 HCT-116 p53 Agonism Beta-lactamase Assay, Ratio, Phase 3 (AID 2283596). In a few lines:
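HCT116 p53-bla cells (4000/well) given compound in DMSO (217-fold dilution) after 5 h, incubated 16 h at 37C. CCF4-AM substrate 2 h at room temperature; 460/530 nm emission ratio, gain fitted against DMSO.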

The nature of assay [16]: TOX21_p53_BLA_p4_viability: Viability Assessment in the Tox21 HCT-116 p53 Agonism Beta-lactamase Assay, Phase 4 (AID 2283597).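 Also: hits lower the luminescence signal meaning cytotoxicity.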 In a few lines: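 HCT-116 p53-bla cells, 4000/well, dosed after 5 h attachment and incubated 16 h at 37 °C, 5% CO2. Viability from CellTiter-Glo ATP luminescence after 30 min at room temperature, taken after the beta-lactamase read; loss of signal indicates cytotoxicity.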

For assay [17], the target named is Cellular tumor antigen p53 (Homo sapiens) (UniProt P04637). The assay can be described thus: TOX21_p53_BLA_p5_ratio: Tox21 HCT-116 p53 Agonism Beta-lactamase Assay, Ratio, Phase 5 (AID 2283599). In a few lines:
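HCT-116 cells carrying a p53-inducible beta-lactamase reporter were seeded at 4000 cells/well and dosed after 5 h with compound in DMSO (217-fold dilution). After 16 h at 37C, CCF4-AM substrate was added for 2 h, and the 460/530 nm emission ratio was scored as gain-of-signal versus DMSO.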

The nature of assay [18]: TOX21_p53_BLA_p5_viability: Viability Assessment in the Tox21 HCT-116 p53 Agonism Beta-lactamase Assay, Phase 5 (AID 2283600). The essentials: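 HCT-116 p53 beta-lactamase reporter cells, 4000/well, were exposed to compound (pin transfer, 217-fold dilution) for 16 hours at 37C. Cellular ATP was read by CellTiter-Glo luminescence after 30 min at room temperature.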
Assay [19] deals with Cellular tumor antigen p53 (Homo sapiens) (UniProt P04637). The assay can be described thus: TOX21_p53_BLA_p4_ratio: Tox21 HCT-116 p53 Agonism Beta-lactamase Assay, Ratio, Phase 4 (AID 2283601). The essentials:
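HCT116 cells carrying an inducible beta-lactamase reporter were plated at 4000 cells/well, rested 5 h, then exposed to compounds in DMSO (217-fold dilution) for 16 h at 37C. CCF4-AM substrate was loaded 2 h at room temperature; 460/530 nm emission ratio scored gain-of-signal versus DMSO.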

Assay [20] is described as follows: Tanguay_ZF_120hpf_MORT_legacy: (Legacy) Oregon State University Tanguay Lab 120 Hour Post-fertilization zebrafish Assay for Mortality (AID 2283633).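 As to AC50: fitted as increase in binary mortality versus DMSO negative control.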 The essentials:
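Dechorionated Tropical 5D wild-type zebrafish embryos, one per well from 6 hpf, static exposure in 0.64% DMSO at 28C until 120 hpf. Mortality scored as binary by brightfield microscopy at 24 and 120 hpf.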

Cellular tumor antigen p53 (Homo sapiens), sequence (P04637 whole entry, looked up): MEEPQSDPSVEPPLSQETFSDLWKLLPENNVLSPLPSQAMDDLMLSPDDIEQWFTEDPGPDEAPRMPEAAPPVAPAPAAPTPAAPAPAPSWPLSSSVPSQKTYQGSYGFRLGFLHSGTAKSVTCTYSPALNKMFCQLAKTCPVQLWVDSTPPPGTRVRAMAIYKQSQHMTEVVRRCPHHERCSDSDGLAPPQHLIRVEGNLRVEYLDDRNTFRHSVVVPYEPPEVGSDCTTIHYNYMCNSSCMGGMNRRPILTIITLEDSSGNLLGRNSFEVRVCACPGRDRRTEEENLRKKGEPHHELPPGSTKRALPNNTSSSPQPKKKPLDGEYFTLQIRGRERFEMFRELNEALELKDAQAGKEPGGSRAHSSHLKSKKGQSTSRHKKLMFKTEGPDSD

Usually AC50 stands for the concentration giving half of the maximal activity seen. Turning to `CC(C)(C)c1cc(O)ccc1O`, the result in [1], in [2], in assay [3], in assay [4], in [5] and in assay [6] was inactive. In addition, the outcome in assay [7], in assay [8], in assay [9], in assay [10], in assay [11] and in assay [12] was inactive. The result in [13], in assay [14], in assay [15], in [16], in assay [17] and in assay [18] was inactive. The result in assay [19] was inactive. The AC50 in assay [20] was 32 µM (active).

In the case of `N#CCCO`, in assay [11], the result was inactive.

As for `CCC(C)(C)c1ccc(O)c(C(C)(C)CC)c1`, the outcome in assay [1], in assay [2], in assay [3], in assay [4], in assay [5] and in assay [6] was inactive. The outcome in assay [7], in assay [8], in [9], in assay [10], in [11] and in assay [20] was inactive. Also, the concentration at half-maximal activity (AC50) in [12] was 46.1 µM (active) and 45.7 µM (active); in [13], 72.7 µM (active) and 66.4 µM (active); in [14] it was 52.9 µM (active) and 64 µM (active); in [15], 79.3 µM (active) and 85.5 µM (active); in assay [16], 23 µM (active) and 53.5 µM (active); in assay [17] it was 22.9 µM (active) and 70.8 µM (active). Also, the AC50 in assay [18] is 22.2 µM (active) and 45.7 µM (active); in [19] it was 54.3 µM (active).

For the compound `CCCCCCCCc1ccc(O)cc1`, the result in assay [1], in [2], in assay [3], in assay [4], in assay [5] and in assay [6] was inactive. The outcome in [8], in [9], in assay [10], in assay [11], in [12] and in assay [13] was inactive. Further, the result in [14], in [16], in [17], in assay [18], in [19] and in [20] was inactive. Moreover, in assay [7], the AC50 is 70.1 µM (active).

Consider `COc1cc(-c2ccc(N)c(OC)c2)ccc1N`, for which the compound was called inactive in assay [1], in assay [2], in [3], in assay [4], in assay [5] and in assay [6]. The compound was called inactive in assay [8], in assay [9], in assay [10], in assay [11], in assay [12] and in assay [13]. The result in assay [14], in [15], in assay [16], in assay [17], in assay [18] and in assay [19] was inactive. Further, the compound was called inactive in assay [20]. Further, the concentration at half-maximal activity (AC50) is 42.9 µM (active) in assay [6]; 25.4 µM (active) and 22.1 µM (active) in [7]; 63 µM (active) in assay [13]; 63.6 µM (active) in assay [15]; 71.3 µM (active) in assay [17]; 64 µM (active) in assay [19].

In the case of `CCOP(=S)(OCC)Oc1nc(Cl)c(Cl)cc1Cl`, the result in assay [1], in assay [2], in [3], in assay [4], in assay [5] and in assay [6] was inactive. For the same compound, the call in [8], in [9], in assay [10], in assay [12], in assay [13] and in assay [14] was inactive. The outcome in assay [16], in assay [17], in [19] and in [20] was inactive. Moreover, the AC50 in [7] was 50 µM (active).
